Source: paper PMC12136788
Positions count from the first letter of the chain named. Over roughly 24,000 sequences, “enrichment r” has its median near 0.99; the highest 2% begin near 3.7. Only a selection was taken, and the highest values are over-represented in it overall.

T1: UNK ZnF1-3 (human, UniProt Q9C0B0 31-174)
T1 sequence: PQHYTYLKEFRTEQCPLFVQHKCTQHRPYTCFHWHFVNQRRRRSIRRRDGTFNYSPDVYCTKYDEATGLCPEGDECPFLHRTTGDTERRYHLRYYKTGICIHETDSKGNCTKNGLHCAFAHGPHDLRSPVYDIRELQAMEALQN

B1: chr5:138654669:138654670:+_ENSG00000015479_ENST00000502499|hu_hu|motif|central (ssRNA)
RNA: GGGAGUUCUACAGUCCGACGAUCUUUCUUUAUUCUUUUAUACUUCUGGGAUAAAUGAACUCUCACUGGCUUGCCAAAUACGGACGCUGGUGUGGUUGUGUAAUAAUCCACUGCGGCCUGAGCAUCCUCUGUGGUUGCCAUUUCCAACAGAGGAUUGAGCAUCA
B2: 59350742_59359075_1706_CDS_ENSG00000157450_ENST00000557998|human|control|control (ssRNA)
RNA: GGGAGUUCUACAGUCCGACGAUCGUUCUGUGACGACCCUCCACAUGGUGAGUGCUGGGGACAGCAGGAAGGUAACCUUGGCAUUGCAGGAGGGCCAGUUUCCGUUACAGCACUAGAUGUAGUUCUCCUUGAGUCAUCUCCUAUCAACAGAGGAUUGAGCAUCA
B3: chr13:100518589:100518590:+_ENSG00000125246_ENST00000339105|hu_mus|FALSE|FALSE (ssRNA)
RNA: GGGAGUUCUACAGUCCGACGAUCUUCCCUUGACUGUCUGAGAAGUCCGUCUUCAUCUCGGAAGUCAAUGUACACAAGAUCUAUGGCUUGUAGGCCAAAGGCUUUUGCCGUGACAACAACCUUCUGCCGGGCAUAGAGGAUGUCCAACAGAGGAUUGAGCAUCA
B4: chr17:65337090:65337091:-_ENSG00000197170_ENST00000584008|hu_mus|FALSE|FALSE (ssRNA)
RNA: GGGAGUUCUACAGUCCGACGAUCCCAGUCAUUUAAUAAAUUAUUUGGAUCCUUGGGUCUCUGGAAGUUGAUGACUCCAGCCAACCUGUCUACUUUAGCAAAGAUGGUCUUGUUAACGACUAGAUUCGAGAGGAAAGCCUCUGACAACAGAGGAUUGAGCAUCA
B5: chr12:35831226:35831227:+_ENSMUSG00000020590_ENSMUST00000048519|mus_mus|motif|central (ssRNA)
RNA: GGGAGUUCUACAGUCCGACGAUCUCAGCAGAAGACAUAUAGCCUCUUUGUGUCUAUGUUCAUCUGUGCAACAAGUGCACGGAAUAGAAUAAUUUUAUUAACCAGAGAAUACUGUACUCUACUCAUCGGUUAAACACUCUACACCAACAGAGGAUUGAGCAUCA
B6: chr9:91093546:91093547:+_ENSG00000106723_ENST00000375859|hu_mus|FALSE|FALSE (ssRNA)
RNA: GGGAGUUCUACAGUCCGACGAUCUACAUCAUAAUUAUAAAAAUUACUUACAGAAUUAACAGUUGUACUGUGUAUACUUCUAAAUGCAGAGAACAGGGAACCGUCUACACGUUGUAUAAAAUAAAAUUAAAAUUAAAAAUGAAUCAACAGAGGAUUGAGCAUCA
B7: chr9:91093546:91093547:+_ENSG00000106723_ENST00000375859|hu_mus|motif|central (ssRNA)
RNA: B6 RNA with U80G, A81G
B8: chr1:10024197:10024198:-_ENSMUSG00000025917_ENSMUST00000027050|mus_mus|FALSE|FALSE (ssRNA)
RNA: GGGAGUUCUACAGUCCGACGAUCCAGCAUCUGUGUACUAACAUCAAUCCCGGAGAGCCAGCAGCCAUAACCAGGGUGGCUAUGAUACCAACCGAUUGCAUUCUCAAGGCGGCCAACCUGUUUGGCAUUUUCUAUGUAUGCAGCCAACAGAGGAUUGAGCAUCA
B9: chr1:225700702:225700703:-_ENSG00000154380_ENST00000366843|hu_hu|motif|central (ssRNA)
RNA: GGGAGUUCUACAGUCCGACGAUCACCAAUAGCAUUCCCUCCACUUGGGAAAGAGGUAUCCUCCAUCCGUGACACUUUCCGGAGUUUUGCUCCGGCAAUUGCAGCUGCAAGUCCAGUUAAAGGGCGAUUGUCUUCUGACAUGGACAACAGAGGAUUGAGCAUCA
B10: chr6:21597833:21597834:+_ENSG00000124766_ENST00000244745|hu_mus|FALSE|FALSE (ssRNA)
RNA: GGGAGUUCUACAGUCCGACGAUCAAAGUUAAAACUCUAGCCCUUCAGUGAAGGAGACGUAAAAUGGCGUGGGUAACAACACUAGAAAAAAAAAAAAAACGAAGAAAAAGAAAGAAAAUAAAAAAGAAGAUAAAGAAACGAGGUCAACAGAGGAUUGAGCAUCA
B11: chr6:21597833:21597834:+_ENSG00000124766_ENST00000244745|hu_mus|motif|central (ssRNA)
RNA: B10 RNA with U82G, A83G
B12: chr14:78183846:78183847:+_ENSG00000119705_ENST00000557342|hu_hu|hu_hu_hu_mus_False|58_98 (ssRNA)
RNA: GGGAGUUCUACAGUCCGACGAUCUCUCAGAAAUCUUUCUUUCUUUUAUGUUUGAGCUCCGUGCAAAGCCUUUGCUCUUCUAGUGUGAACGUGGAUCUAUGGGAGGGAAAGCACUGUCAGAAAAGGUAAUUUUUUUUUUAAAGACAACAGAGGAUUGAGCAUCA
B13: chr17:32491106:32491107:-_ENSMUSG00000024050_ENSMUST00000163107|mus_hu|FALSE|FALSE (ssRNA)
RNA: GGGAGUUCUACAGUCCGACGAUCAUCGAUAACCAAAAUGUGGCCACUGAAAAAAGUUAAAAGGUCAAUCAGCUCCUGGCUUCUAGCUGGCCCAGGAUUGCAAAAUAAAAAGAUCCACGUUCCUUAUUCUCUACACAAAACGCGCAACAGAGGAUUGAGCAUCA
B14: chr2:48026839:48026840:+_ENSG00000116062_ENST00000540021|hu_hu|hu_hu_hu_mus_False|28_88 (ssRNA)
RNA: GGGAGUUCUACAGUCCGACGAUCAUAGUGAGCCACUAGCGUCCUAAAUCUCGAACAGUGGCGGUCAUCCGAAAACUGGCCGAUGAAAAACUUGCCCAGUGAAGUGUCAACAAAGCAAACACCAUACACACGAGUGUGACCAGACAACAGAGGAUUGAGCAUCA
B15: chr1:100342015:100342016:+_ENSG00000162688_ENST00000361915|hu_hu|motif|central (ssRNA)
RNA: GGGAGUUCUACAGUCCGACGAUCAGAUUCUUCCAUGGAGAAGUCUAUCUCUUCAAAUGGGAAAGUAAAAUACCUGGUAACGGAAGGAUGCUUUCUAGUGACAGGUCCUAGUUUUGGACCAUGGCCAGCCAGUCGUUCAUAAAACAACAGAGGAUUGAGCAUCA
B16: 75522086_75522670_732_CDS_ENSMUSG00000026213_ENSMUST00000113553|mouse|control|control (ssRNA)
RNA: GGGAGUUCUACAGUCCGACGAUCCAGGAGACGCAGGGAGCUGUCUAAGCUCCUGAGCGCAUUGUAGCUGAAGUCGGCAGAAAGCAAGGCUAGCCAGGGGAGGGCAGAGCAGAGAUCCCCACCACAGGCUGACAAGAGCUCCUCCAACAGAGGAUUGAGCAUCA
B17: chr1:244855233:244855234:+_ENSG00000121644_ENST00000302550|hu_mus|hu_hu_hu_mus_True|28_88 (ssRNA)
RNA: GGGAGUUCUACAGUCCGACGAUCCAUCAGAUGGUAGGCGUUGCCCUUGUAUUCUUUCCCCAGUUCUUCUACAAUUUUCUCUAUAUCAUCUUCUAGAAAGUCCGUACUCCCUAAAACAACAGCUUCUUUAAAUUUAAAUGUUUCCAACAGAGGAUUGAGCAUCA
B18: chr7:118222036:118222037:-_ENSMUSG00000005610_ENSMUST00000162415|mus_mus|FALSE|FALSE (ssRNA)
RNA: GGGAGUUCUACAGUCCGACGAUCAUCAAAGUUUGGUGCAUCUUCUGCCAAUCGCAGACAUAGCUGAGCAUACAGCGAGCUAUACUUUGGCUCUUCUAAGGCUUUGUCCACAAUCAGCAGUAUGACCCCUUUAAGGAUGAGUUUCAACAGAGGAUUGAGCAUCA
B19: chr15:25293464:25293465:-_ENSMUSG00000045763_ENSMUST00000058845|mus_hu|motif|central (ssRNA)
RNA: GGGAGUUCUACAGUCCGACGAUCAAAAAUAUCUGGAGAGGAAGAAUGGAGGAUUGGCAUUGAGAUCCAUGUGGACAAGCGGAGUGGGCUCUGUCUGAAAGCUGGCAUUCAUCCACAACAUUAAAAAAAUAUCAAAAUAAGAAACAACAGAGGAUUGAGCAUCA
B20: chr15:25293464:25293465:-_ENSMUSG00000045763_ENSMUST00000058845|mus_mus|motif|central (ssRNA)
RNA: GGGAGUUCUACAGUCCGACGAUCAAAAAUAUCUGGAGAGGAAAAAUGGAGGGUUGGCAUUGAGAUACAUGUGGACAAGCGGAGUGGGCUCCGUCUGAAAGUUGGCAUUCAUCCACGAACGUUUAAAAAAAUACCAAAAAAAUUCAACAGAGGAUUGAGCAUCA
B21: chr1:46159212:46159213:+_ENSG00000159596_ENST00000372025|hu_mus|hu_hu_hu_mus_True|38_58 (ssRNA)
RNA: GGGAGUUCUACAGUCCGACGAUCUCUGAUCCCUCCCAAGAAAGCUAGGAAACCGGCUCCAUAAGCCAUCUGAGUGAAAGCUAAUAUGGGGAUAUAAGUUUUUGUCAUUACCAUGAGAAGUGGGGGAGCAGUAAAGGGGAUUAACAACAGAGGAUUGAGCAUCA
B22: chr15:25293464:25293465:-_ENSMUSG00000045763_ENSMUST00000058845|mus_hu|FALSE|FALSE (ssRNA)
RNA: B19 RNA with G80U, G81A
B23: chr18:38477064:38477065:+_ENSMUSG00000060450_ENSMUST00000072376|mus_hu|motif|central (ssRNA)
RNA: GGGAGUUCUACAGUCCGACGAUCUGCAGAUAUAAUUCAAGAACAUUCAGCUUGGGAAUAUAUUAAGCUUUCUCCGGUUCCAGCAGAGGAAAUAAAAACAUGUGUUCCUGGAAUUAAUAUUAAAAUCAUCCUUACAAACAGAAGCAACAGAGGAUUGAGCAUCA
B24: chr9:122046571:122046572:+_ENSMUSG00000038145_ENSMUST00000120173|mus_mus|FALSE|FALSE (ssRNA)
RNA: GGGAGUUCUACAGUCCGACGAUCCUGAAAUUUGUUGCUGAAGCCAAAGUCUGUCAACUUCACAAGACCUUGUUUUUCAAAAAAGACUACAUUCUCUGGUUUCAAGUCUCUGUGGACCACAUGGAGUUUAUGGCAAUAAGAUAUCAACAGAGGAUUGAGCAUCA

Target: T1, UNK ZnF1-3
Assay: nsRBNS (natural sequence RNA bind-n-seq); RBNS binding buffer (assumed for nsRBNS): 25 mM Tris pH 7.5, 150 mM KCl, 3 mM MgCl2, 0.01% Triton X-100, 500 ug/ml BSA, 20 U/ml SUPERase-In, 4 C; UNK is unkempt and MSI1 is Musashi-1; names of the RNAs are library labels; protein concentration not given here; high values mean tight binding

| Binder | binding signal |
| --- | --- |
| B1 | 0.487 enrichment R |
| B2 | 0.898 enrichment R |
| B3 | 0.641 enrichment R |
| B4 | 1.07 enrichment R |
| B5 | 0.463 enrichment R |
| B6 | 7.07 enrichment R |
| B7 | 4.68 enrichment R |
| B8 | 1.5 enrichment R |
| B9 | 0.794 enrichment R |
| B10 | 7.3 enrichment R |
| B11 | 5.74 enrichment R |
| B12 | 1.14 enrichment R |
| B13 | 1.24 enrichment R |
| B14 | 1.25 enrichment R |
| B15 | 0.918 enrichment R |
| B16 | 1.21 enrichment R |
| B17 | 1.19 enrichment R |
| B18 | 0.544 enrichment R |
| B19 | 8.1 enrichment R |
| B20 | 3.28 enrichment R |
| B21 | 1.29 enrichment R |
| B22 | 15.3 enrichment R |
| B23 | 2.14 enrichment R |
| B24 | 0.833 enrichment R |
